Source: PubChem BioAssay (NCATS)
Records with an inconclusive call do not appear. Calls of active or inactive are those of the source. Calls follow the shape of the dose curve; as a rule, active = well fitted inhibition curve with a large enough effect; inconclusive = small, poorly fitted or top-dose-only effect; inactive = flat fitted curve, though single readings scatter.

target: Ubiquitin carboxyl-terminal hydrolase 1 (Homo sapiens) (UniProt O94782); assay: Inhibitors of USP1/UAF1: Pilot qHTS (AID 504865); conditions: purified USP1/UAF1, Ub-rhodamine cleavage fluorescence; series mostly up to 114 µM; activity change, negative = inhibition: at the top concentration; also: nearly all actives have a fitted effect of over 35% in size;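 as to activity change, negative = inhibition: rhodamine fluorescence freed from ubiquitin-rhodamine substrate followed over time; top concentration of the series differs between compounds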
Source text: Deubiquitinating enzymes (DUBs) are a class of enzymes that can cleave isopeptide bond formed between the C-terminal carboxylate of ubiquitin and a lysine side-chain amino group on the target protein. Among them, ubiquitin specific proteases (USPs) constitute the largest DUB family. Human USPs are emerging as promising targets for pharmacological intervention because of their connection to a number of human diseases, including prostate, colon and breast cancer (1, 2), pediatric acute lymphoblastic leukemia (3), and familial cylindromatosis (4). The advantage of inhibiting USPs lies in the potential specificity of therapeutic intervention that can lead to better efficacy and reduce nonspecific side effects.
In a collaboration between the University of Delaware and the NIH Chemical Genomics Center, a high-throughput screen assay was developed to screen for USP1/UAF1 inhibitors. This miniaturized assay has a fluorescent read-out and is used to screen the NIH Molecular Libraries Small Molecule Repository (MLSMR) in order to identify a small molecule that inhibits USP1.
NIH Chemical Genomics Center [NCGC]
NIH Molecular Libraries Probe Centers Network [MLPCN]
Assay Submitter (PI): Zhihao Zhuang, University of Delaware
1. Priolo, C., et al. (2006) The isopeptidase USP2a protects human prostate cancer from apoptosis. Cancer Res 66, 8625-8632
2. Popov, N., et al. (2007) The ubiquitin-specific protease USP28 is required for MYC stability. Nat Cell Biol 9, 765-774
3. De Pitta, C., et al. (2005) A leukemia-enriched cDNA microarray platform identifies new transcripts with relevance to the biology of pediatric acute lymphoblastic leukemia. Haematologica 90, 890-898
4. Kovalenko, A., et al. (2003) The tumour suppressor CYLD negatively regulates NF-kappaB signalling by deubiquitination. Nature 424, 801-805
3 microliters of reagents (buffer in columns 3 and 4 as negative control and 1nM USP1/UAF1 complex in columns 1, 2, and 5-48) are dispensed into Greiner black solid bottom 1536-well assay plates. Compounds are then transferred via Kalypsys pin tool equipped with 1536-pin array (10nl slotted pins, V&P Scientific, San Diego, CA). Following an incubation step of 15 min at room temperature, 1ul of Ub-Rho substrate (150nM final concentration) is added to initiate the reaction. The plates are immediately centrifuged at 1000 rpm for 15 seconds, and subsequently transferred to a ViewLux high-throughput CCD imager (PerkinElmer) wherein kinetic measurements of fluorescence are acquired using 480 nm excitation/540 nm emission filter set (6 reads every 60 seconds, see Table 1). All reagents are diluted in an assay buffer consisting of 50mM HEPES (pH 7.8), 0.5mM EDTA, 0.1 mg/ml BSA, 1mM TCEP, and 0.01% Tween-20.
% is scaled to controls: 0 for no effect and ±100 for the full control effect; potency is read from the fitted curve at half-maximal effect.

Ubiquitin carboxyl-terminal hydrolase 1 (Homo sapiens), sequence (O94782 whole entry, looked up): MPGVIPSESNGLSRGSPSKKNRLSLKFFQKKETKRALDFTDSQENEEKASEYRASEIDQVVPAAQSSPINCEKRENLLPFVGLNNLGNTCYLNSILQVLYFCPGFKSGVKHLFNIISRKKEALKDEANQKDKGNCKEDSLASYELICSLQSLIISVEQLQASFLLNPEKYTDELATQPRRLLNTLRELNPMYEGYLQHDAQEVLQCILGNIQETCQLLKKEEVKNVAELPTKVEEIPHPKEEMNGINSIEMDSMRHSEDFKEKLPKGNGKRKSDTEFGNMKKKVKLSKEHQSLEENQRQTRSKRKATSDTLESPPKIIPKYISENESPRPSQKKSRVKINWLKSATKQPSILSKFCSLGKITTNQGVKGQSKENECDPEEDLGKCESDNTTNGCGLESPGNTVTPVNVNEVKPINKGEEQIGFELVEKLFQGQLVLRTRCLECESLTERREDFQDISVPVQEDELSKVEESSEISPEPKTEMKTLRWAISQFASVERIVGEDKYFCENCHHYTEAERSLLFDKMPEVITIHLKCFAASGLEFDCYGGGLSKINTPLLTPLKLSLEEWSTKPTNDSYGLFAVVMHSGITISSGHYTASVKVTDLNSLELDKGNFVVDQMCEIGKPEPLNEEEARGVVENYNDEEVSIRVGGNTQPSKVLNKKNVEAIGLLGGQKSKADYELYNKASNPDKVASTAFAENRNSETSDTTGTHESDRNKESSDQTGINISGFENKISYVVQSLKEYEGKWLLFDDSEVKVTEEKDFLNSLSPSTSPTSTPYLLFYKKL

Structure (SMILES)	activity change, negative = inhibition	Potency
CNC(=O)NC(O)C(Cl)(Cl)Cl (stereo not given)	-6.46% (inactive)	
Cc1ncc2n1-c1ccc(Cl)cc1C(c1ccccc1F)=NC2	-7.63% (inactive)	
C[C@]12Cc3nonc3C[C@@H]1CC[C@@H]1[C@@H]2CC[C@@]2(C)[C@H]1CC[C@]2(C)O	-7.19% (inactive)	
C[N+]1(CCC(C(N)=O)(c2ccccc2)c2ccccc2)CCCCC1	0.54% (inactive)	
O=C(O)c1nn(Cc2ccc(Cl)cc2Cl)c2ccccc12		inactive
CC(C)C(Br)C(=O)NC(N)=O (stereo not given)	1.73% (inactive)	
C[N+](C)(C)CCOC(=O)C(O)(c1ccccc1)c1ccccc1	-7.45% (inactive)	
COc1ccc(CN2CCNCC2)c(OC)c1OC	-1.3% [at 54.9 µM] (inactive)	
CN(C)C(=O)Oc1cc(OC(=O)N(C)C)cc(C(O)CNC(C)(C)C)c1 (stereo not given)	-3.95% (inactive)	
NC(=O)OCCCc1ccccc1	2.19% (inactive)	
CCCCCCCCCCCC[N+](C)(C)CCOc1ccccc1		79.4 µM (active)
c1ccc2nc(N3CCNCC3)ccc2c1		inactive
CCN(CC)C(C)C(=O)c1ccccc1 (stereo not given)	-7.05% (inactive)	
CC(C)(O)C(Cl)(Cl)Cl	-4.62% (inactive)	
CCCCCCCCCCCCCCCC[n+]1ccccc1		20 µM (active)
OC(c1ccccc1)(c1ccccc1)C1CCNCC1	3.61% [at 54.9 µM] (inactive)	
CC[n+]1c(-c2ccccc2)c2cc(N)ccc2c2ccc(N)cc21		39.8 µM (active)
CN1C(=O)[C@@H](NC(=O)c2cc3ccccc3[nH]2)N=C(c2ccccc2)c2ccccc21	-4.12% (inactive)	
C[C@]12C=CC(=O)C=C1CC[C@@H]1[C@@H]2CC[C@@]2(C)[C@H]1CC[C@]2(C)O	-2.77% (inactive)	
COC(=O)C1=CCCN(C)C1		inactive

Structure (SMILES)	activity change, negative = inhibition	Potency
C[C@H]1C(=O)O[C@@H]2CCN3CC=C(COC(=O)[C@](C)(O)[C@]1(C)O)[C@H]23	0.385% (inactive)	
COP(=O)(OC)OC=C(Cl)Cl	-4.48% (inactive)	
c1cc2c(c(N3CCNCC3)c1)OCCO2	-1.2% (inactive)	
OC(O)C(Cl)(Cl)Cl	-3.14% (inactive)	
NC(=O)CN1CCCC1=O		inactive
CN(C)C(=S)SSC(=S)N(C)C		inactive
N#Cc1nn(-c2c(Cl)cc(C(F)(F)F)cc2Cl)c(N)c1S(=O)C(F)(F)F (stereo not given)	-11.2% (inactive)	
O=C(CCCN1CCC(n2c(=O)[nH]c3ccccc32)CC1)c1ccc(F)cc1	3.88% [at 54.9 µM] (inactive)	
Clc1ccc(C(OCCN2CCCCC2)c2ccccc2)cc1 (stereo not given)	-10.2% (inactive)	
CN1CCc2cc(Cl)c(O)cc2[C@H]2c3ccccc3CC[C@@H]21	-6.96% (inactive)	
CCCC(C)C1(CC)C(=O)N=C(S)NC1=O (stereo not given)	-11.6% (inactive)	
CCC1(CC)C(=O)NC(=O)NC1=O	-2.14% (inactive)	
CNC(=O)Oc1cccc2ccccc12	-7.79% (inactive)	
CNC(=O)Oc1ccc2c(c1)[C@]1(C)CCN(C)[C@@H]1N2C		inactive
CC(C)NCC(O)c1ccc(N)c(C#N)c1 (stereo not given)	-4.02% (inactive)	
Oc1c(Br)cc(Br)cc1Br	-6.45% (inactive)	
CCOC(=O)NC(O)C(Cl)(Cl)Cl (stereo not given)	-4.17% (inactive)	
COCC(=O)N(c1c(C)cccc1C)C(C)C(=O)OC (stereo not given)	-1.9% (inactive)	
CN1C(=O)CN=C(c2ccccc2)c2cc([N+](=O)[O-])ccc21	-1.64% (inactive)	
COP(=O)(OC)C(O)C(Cl)(Cl)Cl (stereo not given)	7.96% (inactive)	
